Records with an inconclusive call do not appear. Where a call stands in place of a potency, no number is given. Calls of active or inactive are those of the source. Calls come from the whole dose curve; as a rule, active = well fitted cell-killing curve with a large enough effect; inconclusive = small, poorly fitted or top-dose-only effect, or effect the other way; inactive = flat fitted curve, though single readings scatter. Where a SMILES comes first, the peptide text is derived from it.

This test has as its system Es-2. The test is described as follows: Primary qHTS to identify gynecologic anti-cancer compounds using libraries of approved drugs and bioactive compounds (AID 1345084). Note: nearly all actives have a fitted effect of over 55% in size. The note with it: Gynecologic cancer cell panel viability, ATPlite luminescence, 48 h; series mostly up to 57.5 µM. The essentials:
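48 h compound exposure at 37 C, 5% CO2; five-point qHTS. ATPlite luminescence readout of cell ATP.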
(In general: Quantitative high-throughput screening tests each substance at several concentrations.)
Turning to `OCC1OC(Oc2cc(O)cc(/C=C/c3ccc(OC4OC(CO)C(O)C(O)C4O)cc3O)c2)C(O)C(O)C1O` (centres undefined), the Potency entry was “inactive”.
As for `C[C@@H]1O[C@@H](O[C@H]2[C@H](O[C@H]3[C@H](O[C@H]4CC[C@@]5(C)C(CC[C@]6(C)C5CC=C5[C@@H]7CC(C)(C)CC(=O)[C@]7(C)CC[C@]56C)[C@@]4(C)CO)O[C@H](C(=O)O)[C@@H](O)[C@@H]3O)O[C@H](CO)[C@H](O)[C@@H]2O)[C@H](O)[C@H](O)[C@H]1O` (some centres undefined), the activity change, negative = cytotoxicity is -0.773% [at 11.6 µM] (inactive).
Regarding `CC(O)C/C=C/C=C/C(=O)OC1C=C2COC(=O)C2(O)C2(C)CCCC(C)(C)C12` (centres undefined), the Potency result is “inactive”.
Turning to `C[C@@H]1O[C@@H](O[C@H]2[C@H](O)[C@@H](O[C@@H]3O[C@H](CO)[C@H](O)[C@H](O)[C@H]3O)[C@H](O[C@H]3CC[C@@]4(C)C(CC[C@]5(C)C4CC=C4[C@@H]6CC(C)(C)CC[C@]6(C(=O)O[C@@H]6O[C@H](CO)[C@@H](O)[C@H](O)[C@H]6O)CC[C@]45C)C3(C)C)O[C@@H]2C(=O)O)[C@H](O)[C@H](O)[C@H]1O` (some centres undefined), the activity change, negative = cytotoxicity was 2.19% [at 11.6 µM] (inactive).
As for `COc1ccnc(CCc2nc3ncccc3[nH]2)c1`, the Potency entry was “inactive”.
Take `CC(=O)O[C@@H]1[C@H](O[C@@H]2OC[C@](O)(CO)[C@H]2O)[C@@H](O[C@@H]2O[C@@H](C)[C@H](O)[C@@H](O[C@@H]3O[C@H](CO)[C@@H](O)[C@H](O)[C@H]3O)[C@H]2O)[C@H](OC(=O)[C@]23CCC(C)(C)C[C@H]2C2=CCC4[C@@]5(C)C[C@H](O)[C@H](O[C@@H]6O[C@H](C(=O)O)[C@@H](O)[C@H](O)[C@H]6O)[C@@](C)(C(=O)O)C5CC[C@@]4(C)[C@]2(C)CC3)O[C@@H]1C` (some centres undefined): the activity change, negative = cytotoxicity is 1.19% [at 6.55 µM] (inactive).
As for `CC(C)CC(=O)O[C@@H]1O[C@H](CO)[C@@H](O[C@H]2O[C@H](C)[C@@H](N[C@H]3C=C(CO)[C@@H](O[C@H]4O[C@H](CO)[C@@H](O[C@H]5O[C@H](CO)[C@@H](O[C@H]6O[C@H](CO)[C@@H](O)[C@H](O)[C@H]6O)[C@H](O)[C@H]5O)[C@H](O)[C@H]4O)[C@H](O)[C@H]3O)[C@H](O)[C@H]2O)[C@H](O)[C@H]1O`, the activity change, negative = cytotoxicity is -3.07% [at 11.6 µM] (inactive).
Take `NC[C@H]1CCC[C@@H](CNC(=O)[C@@H](Cc2c[nH]c3ccccc23)NC(=O)N2CCC3(C=Cc4ccccc43)CC2)C1`: the Potency result was “inactive”.
With `CC1CCC2(C)CCC3(C)C(=CCC4C5(C)CCC(O)C(C)(C(=O)O)C5CCC43C)C2C1C` (centres undefined), the Potency result was “inactive”.
Take `C[C@@H]1O[C@@H](O[C@H]2[C@@H]3C=CO[C@@H](O[C@@H]4O[C@H](CO)[C@@H](O)[C@H](O)[C@H]4O)[C@@H]3[C@@]3(CO)O[C@@H]23)[C@H](O)[C@H](O)[C@H]1OC(=O)/C=C/c1ccc(O)cc1`: the Potency result is “inactive”.
On the same count and under the same terms, under `CC(CC12CCCN1C(=O)C1CCCN1C2=O)OC(N)=O` (centres undefined) stands “inactive”; under `CC/C=C\C(O)C(O)C1=C(C)C(=O)C2(O1)C(=O)NC(OC)(C(=O)c1ccccc1)C2O` (centres undefined), “inactive”; under `COc1c2cc(c(O)c1OC)CCCCC(O)CCc1ccc(O)c-2c1` (centres undefined), “inactive”.
The same measure, in the same setting: under `CC1CC(=O)[C@]2(O)C(C(=O)OCCc3ccc(O)cc3)=CO[C@@H](O[C@@H]3O[C@H](CO)[C@@H](O)[C@H](O)[C@H]3O)[C@H]12` (some centres undefined) stands “inactive”; under `COC(=O)C1=CO[C@@H](O[C@@H]2O[C@H](CO)[C@@H](O)[C@H](O)[C@H]2O)C2C1CC(O)C2C` (some centres undefined), “inactive”; under `CC(=O)OC[C@]12[C@H](OC(C)=O)[C@H](OC(=O)c3ccccc3)[C@@H]3[C@@H](OC(C)=O)[C@]1(OC3(C)C)[C@H](C)C[C@H](OC(=O)c1ccccc1)[C@@H]2OC(=O)c1ccccc1`, “inactive”.
Same read-out and setting: under `C[C@]1(C2CCCC2)Cc2cc(OCC(=O)O)c(Cl)c(Cl)c2C1=O` stands “inactive”.
Take `CC(NC(=O)c1ccccc1N)C(=O)O` (centres undefined): the Potency result is “inactive”.
As for `O=C(Nc1ccn(Cc2c(F)cccc2C(F)(F)F)n1)c1c(F)cccc1F`, the activity change, negative = cytotoxicity was 0.101% [at 11.6 µM] (inactive).
Take `O=C(OC(C(F)(F)F)C(F)(F)F)N1CCN(Cc2cccc(Oc3ccccc3)c2)CC1`: the Potency entry is “inactive”.
Same read-out and setting: under `C[C@H]1CC[C@@]2(OC1)O[C@H]1CC3C4CC[C@H]5C[C@@H](O)CC[C@]5(C)C4CC(=O)[C@]3(C)[C@H]1[C@@H]2C` (some centres undefined) stands “inactive”; under `Cc1oc(S(=O)(=O)N2CCCCC2)cc1NC(=O)Nc1ccccc1`, “inactive”; under `CCC(C)/C=C(C)/C=C/C1=CC2=C(Cl)C(=O)C(C)(OC(C)=O)C(=O)C2=CN1C(CC(=O)O)C(=O)O` (centres undefined), “inactive”.
Still for that read-out and setting: under `CC(C)[C@](O)(c1ccc2cc(OC(F)F)c(OC(F)F)cc2c1)c1cn[nH]n1` stands “inactive”.
The same measure, in the same setting: under `COc1cc(C(=O)OC[C@H]2O[C@@H](OC(C)(C)C(=O)O)[C@H](O)[C@@H](O)[C@@H]2O)cc(OC)c1O` stands “inactive”; under `COc1cc(C(C)=O)ccc1O[C@@H]1O[C@H](CO)[C@@H](O)[C@H](O)[C@H]1O`, “inactive”; under `CC1(C)C(=O)CCC2(C)C1C(O)C=C1COC(=O)C12O` (centres undefined), “inactive”.
Regarding `COc1cc(/C=C/c2ccccc2)c(C(=O)O)c(O)c1CC=C(C)C`, the Potency entry was “inactive”.
On the same count and under the same terms, under `CCC(C)C(C(=O)O)N1Cc2c(OCC=C(C)C)c(C)c(OC)c(C(=O)O)c2C1=O` (centres undefined) stands “inactive”; under `COC(=O)C1=CO[C@@H](O[C@@H]2O[C@H](CO)[C@@H](O)[C@H](O)[C@H]2O)[C@@H]2[C@@H](CO)[C@@H](O)C(O)[C@H]12` (some centres undefined), “inactive”.
Same read-out and setting: under `CC(C)C[C@H](NC(=O)[C@@H]1O[C@H]1C(=O)O)C(=O)NCCCCN=C(N)N` stands “inactive”; under `C[C@@H]1O[C@@H](OC[C@H]2O[C@@H](OCc3ccccc3)[C@H](O)[C@@H](O)[C@@H]2O)[C@H](O)[C@H](O)[C@H]1O`, “inactive”.
As for `CNC(=O)c1ccc2c(c1)CCO[C@H]2CCN1CCN(c2ccc(C(N)=O)cc2)CC1`, the Potency result was “inactive”.
Turning to `COC(=O)C1=COC(OC2OC(CO)C(O)C(O)C2O)C2C(COC(=O)/C=C/c3ccc(O)c(O)c3)C(O)C(O)C12` (centres undefined), the Potency entry was “inactive”.
The same measure, in the same setting: under `CC(C)C1NC(=O)CNC(=O)C2CCCN2C(=O)C(Cc2c[nH]c3ccccc23)NC(=O)CNC(=O)C(Cc2ccc(O)cc2)NC(=O)CNC1=O` (centres undefined) (cyclo(GVGYGWP); configuration not given here) stands “inactive”; under `CC(C)c1ccc2c(c1)C(=O)CC1C(C)(C(=O)O)CCCC21C` (centres undefined), “inactive”.
Take `C=C1CCC2(C(=O)OC3OC(CO)C(O)C(O)C3O)CCC3(C)C(=CCC4C5(C)CCC(OC6OC(CO)C(OC7OC(C)C(O)C(O)C7O)C(OC7OCC(O)C(O)C7O)C6O)C(C)(C)C5CCC43C)C2C1` (centres undefined): the activity change, negative = cytotoxicity was -3.02% [at 11.6 µM] (inactive).
Regarding `C=C1CC2C(C)(CCC(=O)O)C(C(C)(C)O)CCC2(C)C2(C(=O)OC)C(=O)C(C)(O)C(=O)C12C` (centres undefined), the Potency result is “inactive”.
On the same count and under the same terms, under `COc1ccc(-n2c(SCC#N)nc3sc4c(c3c2=O)CCCC4)cc1` stands “inactive”.

For the origin of these results see PubChem BioAssay (NCATS).
